Source: PubChem BioAssay (Tox21)
Inconclusive results are not listed. Activity calls are given as the source filed them. Unless noted, calls come from the whole dose curve; as a rule, active = well fitted curve in the direction sought with a large enough effect in the repeat runs; inconclusive = weak or mixed curves; inactive = no such curve, though single readings can be large; an effect the other way counts as inactive or inconclusive.

Key:
[1] = target: Retinoic acid receptor RXR-alpha (Homo sapiens) (UniProt P19793); test: qHTS assay to identify small molecule agonists of the RXR signaling pathway (AID 1159527; calls by dose curve; note: nearly all actives have a fitted effect of over 35% in size)
Chain of Retinoic acid receptor RXR-alpha (Homo sapiens) (P19793 whole entry, looked up): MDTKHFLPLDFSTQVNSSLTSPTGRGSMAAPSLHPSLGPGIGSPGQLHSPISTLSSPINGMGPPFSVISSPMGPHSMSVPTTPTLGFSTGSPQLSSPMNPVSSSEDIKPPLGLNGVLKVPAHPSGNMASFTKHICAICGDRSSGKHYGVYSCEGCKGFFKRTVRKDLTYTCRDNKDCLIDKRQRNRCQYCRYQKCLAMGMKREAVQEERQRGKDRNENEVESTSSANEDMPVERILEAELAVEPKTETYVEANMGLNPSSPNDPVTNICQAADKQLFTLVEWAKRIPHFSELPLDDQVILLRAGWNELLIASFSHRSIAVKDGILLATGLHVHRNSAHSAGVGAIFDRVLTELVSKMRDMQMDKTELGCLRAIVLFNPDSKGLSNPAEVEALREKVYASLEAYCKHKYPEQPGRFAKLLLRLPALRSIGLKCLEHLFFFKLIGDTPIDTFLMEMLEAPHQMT
How it was run: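 16 hr incubation of compound-treated RXR-alpha-UAS-bla HEK 293T cells (2% charcoal-stripped FBS, 37 C) preceded a 2 hr room-temperature LiveBLAzer FRET substrate step and blue/green fluorescence measurement.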

[2] = qHTS assay to identify small molecule agonists of the RXR signaling pathway - cell viability counter screen (AID 1159529);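 note: HEK 293T cells carrying an RXR-alpha UAS beta-lactamase reporter; series mostly up to about 77 µM; nearly all actives have a fitted effect of over 50% in size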
How it was run: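 In this parallel viability measure, GeneBLAzer RXR-alpha HEK 293T cells (2% charcoal-stripped FBS) were given a 5 hr preincubation, treated with compounds 16 hr at 37 C, and read by CellTiter-Glo luminescence.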

[3] = qHTS assay to identify small molecule antagonists of the retinoid acid receptor (RAR) signaling pathway - cell viability counter screen (AID 1159551); note: nearly all actives have a fitted effect of over 35% in size
How it was run: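 C3RL4 RARE-luciferase cells, 1,000/well, incubated overnight, then dosed with compound plus 1 uM retinol (final). After 6 hr at 37 C, viability read by CellTiter-Glo ATP luminescence following 30 min at room temperature.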

[4] = target: Luciferin 4-monooxygenase (Photinus pyralis) (UniProt P08659); test: qHTS assay to identify small molecule inhibitors of firefly luciferase (AID 1224835); note: series mostly up to about 120 µM; nearly all actives have a fitted effect of over 25% in size
Chain of Luciferin 4-monooxygenase (Photinus pyralis) (P08659 whole entry, looked up): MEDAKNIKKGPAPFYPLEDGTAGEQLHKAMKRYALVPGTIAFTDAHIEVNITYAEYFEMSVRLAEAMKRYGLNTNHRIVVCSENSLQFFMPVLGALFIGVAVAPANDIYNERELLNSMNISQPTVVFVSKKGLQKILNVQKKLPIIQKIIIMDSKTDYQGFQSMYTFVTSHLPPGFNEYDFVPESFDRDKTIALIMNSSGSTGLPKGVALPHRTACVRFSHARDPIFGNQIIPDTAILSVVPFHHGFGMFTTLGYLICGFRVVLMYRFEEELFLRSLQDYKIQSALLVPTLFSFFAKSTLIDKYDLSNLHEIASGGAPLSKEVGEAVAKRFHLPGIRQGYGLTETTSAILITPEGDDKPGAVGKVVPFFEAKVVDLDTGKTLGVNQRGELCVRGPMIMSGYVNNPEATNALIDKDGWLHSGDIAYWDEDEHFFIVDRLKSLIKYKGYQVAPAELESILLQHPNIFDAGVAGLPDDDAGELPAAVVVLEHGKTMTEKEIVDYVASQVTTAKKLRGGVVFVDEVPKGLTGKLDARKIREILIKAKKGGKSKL
How it was run: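 Quantitative HTS format; KM concentrations of both substrates. Purified P. pyralis FLuc activity quantified from luminescence images.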

[5] = qHTS assay to identify small molecule agonists of the constitutive androstane receptor (CAR) signaling pathway - cell viability counter screen (AID 1224836); note: series mostly up to about 92 µM; nearly all actives have a fitted effect of over 45% in size
How it was run: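 Using CellTiter-Fluor, viability of HepG2 cells harbouring hCAR and CYP2B6-2.2kb was measured following 23 h incubation with a 15-concentration compound series plus PK11195 (0.75 uM final).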

[6] = qHTS assay to identify small molecule antagonists of the constitutive androstane receptor (CAR) signaling pathway - cell viability counter screen (AID 1224837); note: series mostly up to about 92 µM; nearly all actives have a fitted effect of over 45% in size
How it was run: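 HepG2 cells stably carrying hCAR and CYP2B6-2.2kb reporter, stimulated with 50 nM CITCO and compounds at 15 concentrations for 23 h at 37 C. Viability measured by CellTiter-Fluor fluorescence.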

[7] = target: Nuclear receptor subfamily 1 group I member 3 (Homo sapiens) (UniProt Q14994); test: qHTS assay to identify small molecule antagonists of the constitutive androstane receptor (CAR) signaling pathway (AID 1224838); note: nearly all actives have a fitted effect of over 40% in size
Chain of Nuclear receptor subfamily 1 group I member 3 (Homo sapiens) (Q14994 whole entry, looked up): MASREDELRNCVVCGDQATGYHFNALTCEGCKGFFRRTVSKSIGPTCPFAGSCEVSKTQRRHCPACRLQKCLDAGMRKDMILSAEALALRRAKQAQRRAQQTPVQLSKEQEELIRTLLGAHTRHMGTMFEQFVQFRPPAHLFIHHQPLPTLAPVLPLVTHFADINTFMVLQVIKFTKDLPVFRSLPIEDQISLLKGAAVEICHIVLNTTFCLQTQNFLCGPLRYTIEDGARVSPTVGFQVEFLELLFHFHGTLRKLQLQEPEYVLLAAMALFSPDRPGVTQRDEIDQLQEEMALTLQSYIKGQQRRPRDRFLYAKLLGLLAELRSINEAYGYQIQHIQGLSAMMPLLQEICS
How it was run: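 HepG2 cells stably carrying hCAR and a CYP2B6-2.2kb luciferase reporter, seeded 4 hrs before compound (15 concentrations). Stimulated with 50 nM CITCO for 24 hr at 37 C. ONE-Glo luminescence read after 30 min at room temperature.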

[8] = target: Nuclear receptor subfamily 1 group I member 3 (Homo sapiens) (UniProt Q14994); test: qHTS assay to identify small molecule agonists of the constitutive androstane receptor (CAR) signaling pathway (AID 1224839); note: nearly all actives have a fitted effect of over 15% in size; note: potency is the fitted concentration of half-maximal effect
How it was run: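 Double-stable HepG2 cells (hCAR, CYP2B6-2.2kb) seeded 4 h before compound addition. Exposure 24 h with 0.75 uM PK11195 final. Luciferase detected by ONE-Glo.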

[9] = qHTS assay to identify small molecule antagonists of the estrogen related receptor signaling pathway with the pleiotropic PPARgamma coactivator (PGC) from Tox21 10K library - cell viability counter screen (AID 1224840; active = well fitted cell-killing curve with a large enough effect in the repeat runs, not every such curve was filed as active; note: nearly all actives have a fitted effect of over 40% in size)
How it was run: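 PGC/ERR cells (2,000/well) plated 6 h, then compound-treated for 17.5 h at 37 C. Viability measured by CellTiter-Fluor fluorescence after 30 min at 37 C, multiplexed with the pathway assay.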

[10] = qHTS assay to identify small molecule antagonists of the estrogen related receptor signaling pathway with the pleiotropic PPARgamma coactivator (PGC) from Tox21 10K library (AID 1224841; call rule not given here; note: series mostly up to about 92 µM; actives are mostly falling curves and most rising ones were filed inactive; nearly all actives have a fitted effect of over 50% in size)
How it was run: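 PGC/ERR cell line, 2,000 cells/well, pre-incubated 6 hours at 37 C, then exposed to compounds for 18 hours at 37 C; luciferase read with One-Glo luminescence after 30 min at room temperature.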

[11] = qHTS assay to identify small molecule agonists of the estrogen related receptor signaling pathway with the pleiotropic PPARgamma coactivator (PGC) from Tox21 10K library (AID 1224842); note: nearly all actives have a fitted effect of over 15% in size
How it was run: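 PGC/ERR reporter cells (NTP line) were seeded 2,000 per well, rested 6 h at 37 C/5% CO2, then pin-dosed with compounds in DMSO for 18 h at 37 C; luciferase read by One-Glo luminescence after 30 min at room temperature.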

[12] = qHTS assay to identify small molecule antagonists of the retinoic acid receptor (RAR) signaling pathway (AID 1159552; note: nearly all actives have a fitted effect of over 50% in size)
How it was run: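 C3RL4 RARE-luc cells, overnight plating; retinol 1 uM final added right after compound; 6 hr 37 C; luciferase read at 30 min RT.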

[13] = qHTS assay to identify small molecule agonists of the retinoic acid receptor (RAR) signaling pathway (AID 1159553)
How it was run: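 C3RL4 RARE-luciferase cells were seeded at 1,000/well and grown overnight at 37 C, then exposed to compounds for 6 hr at 37 C, 5% CO2. Luciferase reagent was added and luminescence was read after 30 min at room temperature.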

[14] = qHTS assay to identify small molecule antagonists of the estrogen related receptor (ERR) signaling pathway from Tox21 library - cell viability counter screen (AID 1224834); note: nearly all actives have a fitted effect of over 30% in size
How it was run: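 ERR reporter cells, 2,000 per well, rested 6 h, then exposed to compound in DMSO for 17.5 hours at 37 C. Viability read as fluorescence after 30 min with CellTiter-Fluor.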

Measured: Potency

CCn1c(=O)c2c(nc(/C=C/c3ccc(OC)c(OC)c3)n2C)n(CC)c1=O
not listed: [12] | [13] | [14]
inactive: all other assays above

COc1cc(C)cc(O)c1
not listed: [10] | [11] | [12] | [13] | [14]
inactive: all other assays above

NCCN1CCNC1=O
inactive: [1] | [2] | [3] | [4] | [5] | [7] | [9]

Cc1ccc(Nc2ccc(O)c3c2C(=O)c2ccccc2C3=O)cc1
inactive: [1] | [2] | [3] | [4] | [5] | [8] | [9]

C=C(C)[C@@H]1CCC2=CC(=O)C[C@@H](C)[C@]2(C)C1
inactive: [1] | [2] | [3] | [5] | [6] | [9] | [10] | [11]

CCCCOCC(C)OCC(C)O (stereo not given)
inactive: [1] | [2] | [3] | [4] | [5] | [7] | [8] | [9]

O=C(CCOCCOCCOCCOCCC(=O)Nc1c(I)cc(I)c(C(=O)O)c1I)Nc1c(I)cc(I)c(C(=O)O)c1I
not listed: [3] | [7] | [8] | [10] | [11]
inactive: all other assays above

NCCNC(=O)c1ccc(Cl)cn1
not listed: [7] | [8] | [12] | [13] | [14]
inactive: all other assays above

Cc1ccc(N)cc1[N+](=O)[O-]
inactive: [1] | [2] | [4] | [5] | [6] | [8] | [9]

C/C=C1\C(=O)C[C@H]2[C@@H]3CCC4=CC(=O)CC[C@]4(C)[C@H]3CC[C@]12C
inactive: [1] | [2] | [3] | [4] | [5] | [6] | [9]

N#CC1(O)CCCCC1
not listed: [6] | [8] | [12] | [13] | [14]
inactive: all other assays above

CSc1nc(NC2CC2)nc(NC(C)(C)C)n1
inactive: [1] | [2] | [3] | [4] | [5] | [6] | [7]
active: [8] 17.2 µM

NC(=O)Nc1nc2ccccc2[nH]1
not listed: [3] | [8] | [10] | [11]
inactive: all other assays above

OCC(CO)(CO)COCC(CO)(CO)CO
inactive: [1] | [2] | [3] | [14] | [5] | [7] | [8] | [9]

CCC(C)(C)C1CCC(OC)CC1 (stereo not given)
not listed: [3] | [4] | [12] | [13]
inactive: all other assays above

Cn1cnc2c(=O)[nH]c(N)nc21
inactive: [1] | [2] | [3] | [4] | [5] | [6] | [8] | [9]

CC12CCC(CC1=O)C2(C)C (stereo not given)
not listed: [3] | [6]
inactive: all other assays above

NC(=O)CCCCC1CCSS1 (stereo not given)
inactive: [1] | [2] | [3] | [4] | [5] | [6] | [8] | [9]
